MITF act: activators of MITF-driven TRPM1 promoter activity in SK-MEL-5 cells; SK-MEL-5 TRPM1-promoter luciferase, 24 h; % of positive control, neutral wells = 0; 0.75% of 300,000 active; activation, % at 12.5 µM;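 active means mean activation of at least 80% with every replicate also reaching 80%; inconclusive means mean reaches 80% but some replicate falls short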;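 further: 0% = neutral control wells and 100% = parthenolide positive control wells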
PAX8 inh HTS: lowers PAX8-driven luciferase in RMG-I cells; 1.2% of 360,000 active; inhibition, % at 12.6 µM; AID 652154; RMG-I TPO-luciferase reporter, SteadyGlo, 24 h;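 active means mean replicate inhibition at least 60% with every replicate also reaching 60%; inconclusive means only one of the two criteria is met; inactive means mean below 60% and not all replicates reaching 60%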;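 further: luciferase light reporting Pax8 driven TPO promoter activity; plate controls were median of neutral control wells for no effect and mitoxantrone controls for full effect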
Wnt act: Wnt/beta-catenin pathway activation; AID 743398; activation, % at 9.35 µM; Wnt/beta-catenin reporter cell assay, activator, plate reader; 1.2% of 300,000 active; in the data active means activation above about 30%, passing the limit was not always enough; inconclusive means no clear call, values can overlap the other calls;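 further: 0% = neutral control wells and 100% = positive control wells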
EWS-Fli block: inhibitors of EWS/Fli oncoprotein transcriptional activity | inhibition, % at 12.6 µM | 0.67% of 350,000 active | A673 NR0B1-luciferase reporter, viability-normalised;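 active means mean inhibition of at least 50% after viability correction, with every replicate also passing that limit; inconclusive means mean reaches 50% but only one of two replicates passes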;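 further: firefly luciferase signal divided by Alamar Blue viability fluorescence both relative to DMSO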
esBAF inh: blocks esBAF chromatin remodeling in mouse ES cells; Bmi1-luciferase knock-in reporter, 24 h; 100% = twice the neutral-well signal; AID 602393; reporter increase, % at 12.5 µM; 2% of 350,000 active; in the data active means activation above about 40%; inconclusive means no clear call, values can overlap the other calls;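 further: 0% = median of the plate's neutral control wells and 100% = double that signal; a rise in the Bmi1 reporter signal indicates esBAF inhibition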
MITF TRPM1 inh: inhibitors of MITF-driven TRPM1 promoter in melanoma cells. AID 488899. 0.83% of 330,000 active. SK-MEL-5 TRPM1 promoter luciferase, 24 h. inhibition, % at 12.5 µM;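 active means mean inhibition across replicates of 60% or more, whatever share of single replicates reaches that level; inconclusive means some that reach 60%, reason not given; inactive means mean inhibition across replicates below 60%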
esBAF Ring1 qPCR: de-represses Ring1 in mouse ESCs, confirming esBAF inhibition; 550 tested, under 10 active; shares compounds with esBAF inh; fold change at 33 µM; mouse ESC E14, Ring1 mRNA RT-qPCR fold change;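 active means Ring1 gene expression raised more than 2-fold over untreated cells in both replicates at either tested dose; inconclusive means only one replicate above 2-fold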;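 further: Ring1 transcript normalised to actin housekeeping signal by TaqMan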
esBAF Fgf4 qPCR: esBAF inhibition confirmed by Fgf4 repression | shares compounds with esBAF inh | mouse ESC E14, Fgf4 mRNA qPCR fold change; active compounds read low | Fgf4 expression fold change at 33 µM | 4% of 550 active | AID 743177;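 active means Fgf4 expression under 0.8 fold of control in both repeat measurements at one or both tested doses; inconclusive means under 0.8 fold in just a single repeat measurement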;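 further: Fgf4 transcript normalised to actin in duplex TaqMan qPCR; cells exposed to compound for 24 h before lysis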
esBAF Bmi1 qPCR: de-represses Bmi1 in mouse ESCs, confirming esBAF inhibition | shares compounds with esBAF inh | mouse ESE14 ES cells, Bmi1 mRNA qPCR fold; active compounds read high | fold change at 33 µM | 550 tested, under 10 active | AID 743180;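 active means Bmi1 expression fold change above 6 at either tested concentration, seen in replicate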;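 further: higher fold means more Bmi1 de-repression and stronger esBAF inhibition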
A549 tox SP: A549 cell cytotoxicity. cell viability change % (negative = cytotoxic), % at 25 µM, hits read low. plate reader. shares compounds with esBAF inh. 550 tested, under 10 active; call rule not given here
HepG2 cytotox SP: kills or reduces viability of HepG2 cells. activity change, negative = inhibition, % at 25 µM. HepG2 cytotoxicity, plate reader; active compounds read low. 4% of 550 active. AID 743189. shares compounds with esBAF inh; in the data active means activity change below about -50%
HEK293 cytotox SP: kills or reduces viability of HEK293 cells; 3% of 550 active; HEK293 cytotoxicity, plate reader; shares compounds with esBAF inh; activity change, negative = inhibition, % at 25 µM, hits read low; in the data active means activity change below about -38%, passing the limit was not always enough
* = called active by the depositor; ? = inconclusive; . = no result given. Shown are actives, neighbours in structure and some others; about 4% of the full set was active somewhere.

SMILES	MITF act	PAX8 inh HTS	Wnt act	EWS-Fli block	esBAF inh	MITF TRPM1 inh	esBAF Ring1 qPCR	esBAF Fgf4 qPCR	esBAF Bmi1 qPCR	A549 tox SP	HepG2 cytotox SP	HEK293 cytotox SP
O=C(Nc1ccc(Cl)c(Cl)c1)c1ccncc1	37	-36	12	.	65*	-36	1.2	1	1.5	0	22	-8
O=C(c1cc2ccccc2oc1=O)N(Cc1cccs1)C1CCS(=O)(=O)C1 (stereo not drawn)	78	.	.	.	70*	-68	1.1	?	1.3	-7	-22	-13
C[C@@H](NC(=O)C[C@@H]1C=C[C@H](NC(=O)Nc2ccc3c(c2)OCO3)[C@H](CO)O1)c1ccccc1	.	-10	.	5	-3	.	.	.	.	.	.	.
COc1ccc(Cl)cc1C(=O)Nc1ccc(NC(C)=O)cc1	-1	7	-2	0	.	1	.	.	.	.	.	.
CC(=O)c1c(C)[nH]c(C(=O)OCc2ccc(Br)cc2)c1C	31	-70	5	-38	64*	-28	1.4	1.1	2	-8	-24	-22
CC(C)CN=c1cc(-c2ccccc2)oc2ccc(Cl)cc12	53	.	.	.	54*	-49	0.62	?	6.9*	-7	-14	5
CC(C)NC(=O)N1CC2(C1)[C@@H](c1ccccc1)[C@@H](CO)N2C(=O)c1ccccn1	.	-11	.	5	.	.	.	.	.	.	.	.
C[C@H](CO)N1C[C@H](C)[C@@H](CN(C)Cc2ccncc2)Oc2ncc(C#CC3CCCC3)cc2C1=O	.	-5	.	3	0	.	.	.	.	.	.	.
Cc1cc(C)c2c(CN(C)Cc3ccccc3)cc(=O)oc2c1	.	-150	12	-142	63*	.	1.2	?	1.5	-11	-7	-53*
COc1cc2c3c(c1OC)C(=O)CC3CCCC2 (stereo not drawn)	.	-2	.	5	2	.	.	.	.	.	.	.
Cc1occc1-c1n[nH]c(=S)n1-c1ccccc1	-2	16	-1	14	.	3	.	.	.	.	.	.
Cn1cnc(S(=O)(=O)N2CC[C@@H]3[C@@H](CO)Nc4ccc(C#Cc5ccccc5F)cc4[C@@H]32)c1	.	.	.	-3	.	.	.	.	.	.	.	.
O=C(CCNS(=O)(=O)c1cccs1)N1CCc2ccccc2C1	42	.	-4	.	68*	-42	1.2	0.97	1.6	-13	-26	-5
O=C(C[C@H]1CC[C@H]2[C@@H](COC[C@H](O)CN2S(=O)(=O)c2ccccc2)O1)NCCN1CCCCC1	.	0	.	-2	4	.	.	.	.	.	.	.
O=C(NC1CCCCC1)c1ccc(-c2ccccc2)cc1	68	-153	22	-84	70*	-74	1.4	0.99	1.5	-3	-34	-6
CCCC(=O)Nc1ccc2c(c1)C(=O)N(C)C[C@H](OC)[C@H](C)CN(Cc1ccc(F)cc1)[C@@H](C)CO2	.	.	.	-3	0	.	.	.	.	.	.	.
O=C(COC(=O)c1ccccc1-n1cnnn1)c1ccccc1	7	-5	-1	-32	11	-5	.	.	.	.	.	.
CCC(=O)Nc1cccc(-c2nnc(-c3ccccc3)o2)c1	100*	-194	1	-115	74*	-96	1.2	1.1	1.2	-11	15	-1
c1ccc(-c2noc(CC3CCCCC3)n2)cc1	?	-46	10	-112	58*	-76	1.2	1.2	1.1	-6	-21	-5
CC(=O)Nc1ccc2c(c1Br)Cc1ccccc1-2	68	-100	46*	-94	69*	-72	1.2	0.92	2.8	-8	8	-7
CS(=O)(=O)N1CCN(c2nc3ccccc3s2)CC1	67	.	.	.	65*	-55	1.1	1.1	1.1	-11	-16	-7
COc1ccc2cc(C(=O)N(C)CC(=O)Nc3ccccc3Br)ccc2c1	51	-82	42*	-113	60*	-45	1.1	0.87	1.6	-1	-3	23
Cc1cccc(S(=O)(=O)N2C[C@H](O)COC[C@@H]3O[C@@H](CC(=O)NCCCN4CCOCC4)CC[C@H]32)c1	.	-11	.	-7	-4	.	.	.	.	.	.	.
COc1ccccc1C(=O)Nc1sc2c(c1C#N)CCC2	14	.	.	.	59*	-11	0.9	0.81	1.6	1	-28	-10
COc1cccc(-c2cc(C(=O)NC3CCCCC3)no2)c1	115*	-221	4	-132	59*	-109	1.2	0.88	1.4	-4	-18	-6
SMILES	MITF act	PAX8 inh HTS	Wnt act	EWS-Fli block	esBAF inh	MITF TRPM1 inh	esBAF Ring1 qPCR	esBAF Fgf4 qPCR	esBAF Bmi1 qPCR	A549 tox SP	HepG2 cytotox SP	HEK293 cytotox SP
O=C(COc1ccccc1)NNC(=S)NC(=O)c1ccccc1	14	0	0	12	4	-11	.	.	.	.	.	.
CCN(CC)c1ccc2cc(-c3nc4ccccc4n3C)c(=O)oc2c1	6	.	.	.	16	-8	.	.	.	.	.	.
CC(C)Cc1cc(C(=O)Nc2ccc(Br)cc2)no1	111*	-142	37*	-121	69*	-108	0.92	0.96	1.7	0	29	-19
C[C@@H]1CN([C@@H](C)CO)C(=O)c2cc(NS(C)(=O)=O)ccc2O[C@@H](C)CCCCO[C@H]1CN(C)C	.	-21	.	-6	0	.	.	.	.	.	.	.
CCN(CC)CCOc1ccc(Br)cc1	10	.	-2	.	-2	-8	.	.	.	.	.	.
COc1ccc2c3c(n(C)c2c1)[C@H](CO)N(S(=O)(=O)c1ccc(C)cc1)CC31CN(S(=O)(=O)c2ccc(C)cc2)C1	.	.	.	11	.	.	.	.	.	.	.	.
COc1ccccc1N1C(=O)S/C(=C\c2ccc(C)s2)C1=O	.	-100	10	-97	73*	-67	1	?	1.5	-3	-21	-1
C[C@@H]1CN([C@@H](C)CO)C(=O)c2cc(NC(=O)Nc3ccc(F)cc3)ccc2O[C@@H](C)CCCCO[C@@H]1CN(C)C(=O)NC1CCCCC1	.	24	.	-16	-1	.	.	.	.	.	.	.
c1ccc(-c2nc3c(ccc4ccccc43)[nH]2)nc1	17	.	.	.	100*	-15	0.95	1.1	3.1	-6	-13	-8
COc1ccc2c(=O)c(-c3ccc(OC)c(OC)c3)coc2c1	95*	.	1	-102	58*	-90	1	0.89	1.5	-4	-60*	-14
Clc1ccc(-c2nc(Cc3ccccc3)no2)cc1	106*	.	.	.	70*	-94	1.1	0.93	1.2	-16	-13	-13

Screens: PubChem BioAssay, Broad Institute
